Reference: PubChem BioAssay
Inconclusive results are not listed. Calls of active or inactive are those of the source.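 The calls were made as follows, unless noted: active = normalized viability below 100% at a tested concentration; inactive = the rest.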

How the values were obtained:
[1] = drug combination growth inhibition, ovarian cancer – cell-based, oncology-focused library, rucaparib conditional, profiling panel (AID 1508598); details: patient-derived ovarian cancer cells, CellTiter-Glo viability, 144 h, stronger effect = lower value
[2] = viability loss in pontine glioma line – cell-based, SU-DIPG-XIII, MIPE4.0, CellTiter-Glo, qHTS, dose response (AID 1347061; cut-off not given, nearly all actives have AC50 up to about 37 µM;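 also: cells exposed to compound for 48 hours before readout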); details: CellTiter-Glo ATP luminescence
[3] = viability loss in pontine glioma line – cell-based, JHH-DIPG-1, MIPE4.0, CellTiter-Glo, qHTS, dose response (AID 1347062; cut-off not given, nearly all actives have AC50 up to about 27 µM;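 as to AC50: cells exposed to compound for two days before readout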); details: JHH-DIPG-1 viability, CellTiter-Glo ATP luminescence
[4] = viability loss in pontine glioma line – cell-based, SU-DIPG-IV, MIPE4.0, CellTiter-Glo, qHTS, dose response (AID 1347063; cut-off not given, nearly all actives have AC50 up to about 30 µM;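 also: compound exposure lasted 48 hours before the viability readout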); details: CellTiter-Glo ATP luminescence
[5] = viability loss in pontine glioma line – cell-based, SU-DIPG-XIII, MIPE5.0, CellTiter-Glo, qHTS, dose response (AID 1347064; cut-off not given, nearly all actives have AC50 up to about 23 µM;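 as to AC50: cells exposed to compound for 48 hours before the viability read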); details: CellTiter-Glo ATP luminescence
[6] = viability loss in pontine glioma line – cell-based, SU-DIPG-XXV, MIPE5.0, CellTiter-Glo, qHTS, dose response (AID 1347065; cut-off not given, nearly all actives have AC50 up to about 26 µM;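 also: cells exposed to compound for 48 hours before ATP readout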); details: CellTiter-Glo ATP luminescence
[7] = JHH-DIPG-1 glioma cell viability, MIPE5.0 library, CellTiter-Glo luminescence, qHTS (AID 1347067; cut-off not given, nearly all actives have AC50 up to about 26 µM;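 also: cells exposed to compound for 48 hours before readout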); details: JHH-DIPG-1 glioma viability, CellTiter-Glo ATP luminescence
[8] = viability loss in pontine glioma line – cell-based, SU-DIPG-XVII, MIPE5.0, CellTiter-Glo, qHTS, dose response (AID 1347060; cut-off not given, nearly all actives have AC50 up to about 26 µM); details: CellTiter-Glo ATP luminescence
[9] = growth inhibition of DIPG cells – cell-based, MIPE5.0 library, qHTS (AID 1347068; cut-off not given, nearly all actives have IC50 up to about 30 µM;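 as to IC50: cells exposed to compound for 48 hours before viability readout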); details: SU-DIPG-XXV viability
[10] = viability loss with induced miR-34 in A549 – imaging, A549 dox-inducible miR-34, nuclei and caspase counts, primary screen (AID 1347080;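 active = compounds whose cell count with miR-34 switched on is under 0.7 times the count with it off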); details: A549 miR-34 inducible, Hoechst nuclei count, 48 h
[11] = MELAS cybrid and Rieske KO viability enhancers – cell-based, MELAS cybrids, Rieske KO mouse fibroblasts, CellTiter-Glo, primary screen (AID 1508586;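 active = mean z-score across replicates of 1.96 or higher in either the MELAS or the Rieske mutant cell line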;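 also: z relative to plate mean and SD of compound and empty wells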); details: low glucose
[12] = growth inhibition of DIPG cells – cell-based, MIPE4.0 library, CellTiter-Glo luminescence, qHTS (AID 1347066; cut-off not given, nearly all actives have AC50 up to about 30 µM;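 also: cells exposed to compound for 48 hours before readout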); details: SU-DIPG-VI viability, CellTiter-Glo ATP luminescence
[13] = at 5 µM, OCI-C5x cells, with rucaparib 10 µM, 100% = cells with rucaparib alone
[14] = at 5 µM, OCI-C5x cells, without rucaparib
[15] = at 5 µM, OCI-P5x cells, with rucaparib 20 µM, 100% = cells with rucaparib alone
[16] = at 5 µM, OCI-P5x cells, without rucaparib
[17] = at 0.000305 µM, OCI-C5x cells, with rucaparib 10 µM, 100% = cells with rucaparib alone
[18] = at 0.000305 µM, OCI-C5x cells, without rucaparib
[19] = at 0.000305 µM, OCI-P5x cells, with rucaparib 20 µM, 100% = cells with rucaparib alone
[20] = at 0.000305 µM, OCI-P5x cells, without rucaparib
[21] = at 0.00122 µM, OCI-C5x cells, with rucaparib 10 µM, 100% = cells with rucaparib alone
[22] = at 0.00122 µM, OCI-C5x cells, without rucaparib
[23] = at 0.00122 µM, OCI-P5x cells, with rucaparib 20 µM, 100% = cells with rucaparib alone
[24] = at 0.00122 µM, OCI-P5x cells, without rucaparib
[25] = at 0.00488 µM, OCI-C5x cells, with rucaparib 10 µM, 100% = cells with rucaparib alone
[26] = at 0.00488 µM, OCI-C5x cells, without rucaparib
[27] = at 0.00488 µM, OCI-P5x cells, with rucaparib 20 µM, 100% = cells with rucaparib alone
[28] = at 0.00488 µM, OCI-P5x cells, without rucaparib
[29] = at 0.0195 µM, OCI-C5x cells, with rucaparib 10 µM, 100% = cells with rucaparib alone
[30] = at 0.0195 µM, OCI-C5x cells, without rucaparib
[31] = at 0.0195 µM, OCI-P5x cells, with rucaparib 20 µM, 100% = cells with rucaparib alone
[32] = at 0.0195 µM, OCI-P5x cells, without rucaparib
[33] = at 0.0781 µM, OCI-C5x cells, with rucaparib 10 µM, 100% = cells with rucaparib alone
[34] = at 0.0781 µM, OCI-C5x cells, without rucaparib
[35] = at 0.0781 µM, OCI-P5x cells, with rucaparib 20 µM, 100% = cells with rucaparib alone
[36] = at 0.0781 µM, OCI-P5x cells, without rucaparib
[37] = at 0.313 µM, OCI-C5x cells, with rucaparib 10 µM, 100% = cells with rucaparib alone
[38] = at 0.313 µM, OCI-C5x cells, without rucaparib
[39] = at 0.313 µM, OCI-P5x cells, with rucaparib 20 µM, 100% = cells with rucaparib alone
[40] = at 0.313 µM, OCI-P5x cells, without rucaparib
[41] = at 1.25 µM, OCI-C5x cells, with rucaparib 10 µM, 100% = cells with rucaparib alone
[42] = at 1.25 µM, OCI-C5x cells, without rucaparib
[43] = at 1.25 µM, OCI-P5x cells, with rucaparib 20 µM, 100% = cells with rucaparib alone
[44] = at 1.25 µM, OCI-P5x cells, without rucaparib
[45] = stronger effect = lower value, cell number ratio, induced over uninduced
[46] = measured here: relative caspase fold change +Dox/-Dox
[47] = measured here: total cells with miR-34 induction, stronger effect = lower value
[48] = measured here: total cells without miR-34 induction

Cc1cc2c(F)c(Oc3ncnn4cc(OC[C@@H](C)O)c(C)c34)ccc2[nH]1
active: viability [1, 16] 97.4%
inactive: viability [1, 13] 122% | viability [1, 14] 139% | viability [1, 15] 109%

CCOc1cc2ncc(C#N)c(Nc3ccc(F)c(Cl)c3)c2cc1NC(=O)/C=C/CN(C)C
inactive: outcome [2] | viability [1, 17] 117% | viability [1, 18] 129% | viability [1, 19] 106% | viability [1, 20] 117% | viability [1, 21] 115% | viability [1, 22] 115% | viability [1, 23] 105% | viability [1, 24] 119% | viability [1, 25] 105% | viability [1, 26] 126% | viability [1, 27] 112% | viability [1, 28] 121% | viability [1, 29] 104% | viability [1, 30] 122% | viability [1, 34] 103% | viability [1, 35] 104% | viability [1, 36] 117% | viability [1, 40] 103%
active: AC50 [3] 7.43 µM | AC50 [4] 0.833 µM | AC50 [5] 5.9 µM | AC50 [6] 934 nM | AC50 [7] 9.34 µM | viability [1, 31] 67.4% | viability [1, 32] 81.4% | viability [1, 33] 89.4% | viability [1, 37] 33.8% | viability [1, 38] 83.6% | viability [1, 39] 87.8% | viability [1, 41] 17.6% | viability [1, 42] 47.6% | viability [1, 43] 66.1% | viability [1, 44] 91.8% | viability [1, 13] 1.66% | viability [1, 14] 3.35% | viability [1, 15] 1.19% | viability [1, 16] 1.58%

COc1cc(OC)c2c(=O)[nH]c(-c3cc(C)c(OCCO)c(C)c3)nc2c1
0.714: fold change [10, 46]
inactive: outcome [8] | outcome [9] | fold change [10, 45] 0.96 | z-score ([11]; MELAS cybrid survival, CellTiter-Glo 48 h, stronger effect = higher value) -0.573
7970: cell count [10, 48]
7650: cell count [10, 47]
-1.26: z-score ([11]; Rieske KO mouse fibroblast survival, CellTiter-Glo 72 h)

CO[C@H]1/C=C/O[C@@]2(C)Oc3c(C)c(O)c4c(O)c(c5c(c4c3C2=O)=NC2(CCN(CC(C)C)CC2)N=5)NC(=O)/C(C)=C/C=C/[C@H](C)[C@H](O)[C@@H](C)[C@@H](O)[C@@H](C)[C@H](OC(C)=O)[C@@H]1C
inactive: outcome [2] | outcome [3] | outcome [4] | outcome [5]

CCN(CC)CCn1c(=O)c(Cc2ccc(OC)cc2)nc2ccccc21
9170: cell count [10, 48]
1.5: fold change [10, 46]
inactive: outcome [2] | outcome [3] | outcome [4] | outcome [5] | outcome [6] | outcome [12] | outcome [7] | outcome [9] | fold change [10, 45] 0.991
9100: cell count [10, 47]

CCOC(=O)N1CCN(/[N+]([O-])=N/Oc2ccc([N+](=O)[O-])cc2C#N)CC1
active: AC50 [3] 1.32 µM
inactive: outcome [2]

Cc1cc(OCCCc2c(C(=O)O)n(Cc3cccnc3)c3c(-c4c(COc5ccc(N6CCN([S+](C)(=O)[O-])CC6)cc5)nn(C)c4C)cccc23)cc(C)c1Cl
inactive: outcome [2] | outcome [3]
active: AC50 [4] 20.9 µM

CCOC(=O)[C@@H](N)CCC(=O)N[C@@H](CSCc1ccccc1)C(=O)N[C@@H](C(=O)OCC)c1ccccc1
inactive: outcome [2] | outcome [3] | outcome [4] | outcome [9]
active: AC50 [5] 18.6 µM | AC50 [6] 26300 nM | AC50 [7] 23.5 µM

CN(C)C1CCN(C(=O)c2ccc(NC(=O)Nc3nc(N4CCOCC4)nc(N4CCOCC4)n3)cc2)CC1
active: AC50 [2] 0.833 µM | AC50 [3] 0.166 µM | AC50 [4] 0.0469 µM | AC50 [5] 0.525 µM | AC50 [6] 295 nM | AC50 [12] 0.264 µM | AC50 [7] 0.525 µM | IC50 [9] 0.934 µM

c1cc(-c2cnn3cc(-c4ccc(OCCN5CCCCC5)cc4)cnc23)ccn1
active: AC50 [2] 23.5 µM | AC50 [3] 10.5 µM | AC50 [4] 10.5 µM | AC50 [5] 13.2 µM | AC50 [6] 11800 nM | AC50 [12] 23.5 µM | AC50 [7] 14.8 µM | IC50 [9] 11.8 µM

Cc1cc(Nc2nc(N[C@@H](C)c3ncc(F)cn3)ncc2Cl)n[nH]1
inactive: viability [1, 18] 105% | viability [1, 21] 112% | viability [1, 22] 112% | viability [1, 25] 106% | viability [1, 26] 115% | viability [1, 27] 102% | viability [1, 29] 112% | viability [1, 30] 102% | viability [1, 31] 101% | viability [1, 33] 102% | viability [1, 34] 104% | viability [1, 36] 101% | viability [1, 38] 102% | viability [1, 42] 101%
active: AC50 [2] 16.6 µM | AC50 [3] 9.35 µM | AC50 [4] 13.2 µM | AC50 [5] 1.48 µM | AC50 [6] 661 nM | AC50 [12] 9.35 µM | AC50 [7] 0.934 µM | IC50 [9] 1.48 µM | viability [1, 17] 99.3% | viability [1, 19] 91% | viability [1, 20] 91.4% | viability [1, 23] 92.4% | viability [1, 24] 97.8% | viability [1, 28] 99.3% | viability [1, 32] 99.8% | viability [1, 35] 96.5% | viability [1, 37] 97.7% | viability [1, 39] 85.8% | viability [1, 40] 99.9% | viability [1, 41] 78.7% | viability [1, 43] 80.1% | viability [1, 44] 86.6% | viability [1, 13] 46.6% | viability [1, 14] 55.9% | viability [1, 15] 30.7% | viability [1, 16] 24.9%
